Measured values taken from the supplement of paper PMC11417369.
± gives the standard deviation of the averaged measurements. Whole data set: some 25,000 sequences, median “ln(normalized median fluorescence intensity)” near 10, cut for the highest 2% near 12. The full list was thinned out, with the highest values kept by preference.

test system: PfAP2-G AP2 domain (GST-tagged); experiment: gcPBM binding intensity (ln(normalized median fluorescence intensity)); higher = stronger DNA binding
How it was run: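 Probes on an Agilent 4 × 180k array were primer-extended, double-stranded and 36 bp long, taken from intergenic genomic regions, with negative controls added. GST-tagged P. falciparum DNA-binding domains from E. coli, about 25 μg on average, were applied to the array for 1 h in 1× PBS containing 1% milk, 0.2 mg/ml BSA, 0.5% salmon testes DNA and 0.03% Triton X-100. Binding intensity, obtained after Alexa488 anti-GST antibody detection and a 488 nm scan, is the highest Masliner-normalised natural-log median intensity across replicate spots of either probe orientation.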

Sequence	gcPBM binding intensity (ln)
TACGTTTTAAAACACACACACAAAAAAAAAAAAAAA [CACACA_site3876]	9.97 ± 0.64
TTTGCCCAAAAAGGTACACACCACAATGTACATAAA [CACACA_site4599]	11.9 ± 1.1
TATTATATATATAACTGTACGTTTATAATATAAAAA [XGTACX_site3778]	11.4 ± 1.1
TGCCTATGACATGAATGTACATTAAAATTAAATAAA [XGTACX_site7126]	10.8 ± 0.52
CTCAATATATTTGATTTACACACTTACAATGTATAT [CACACA_site8982]	10.04 ± 0.078
CCAGTGTGCACCTTGCGTACATATTAAATTAATTAA [XGTACX_site3729]	11.5 ± 0.96
AAAAAAAAAACATACACACACACAAATATTTATATA [CACACA_site437]	9.85 ± 0.11
ATTATATATACATATACACACATACGTACATACATA [CACACA_site9194]	11.5 ± 0.93
TGGAATAAAAAAAGGAGTACAATTAATTATTCTTAA [XGTACX_site8299]	11.8 ± 1.3
TTAAAAATGTTGGAAAGTACATATTTTTTAAAAGTA [XGTACX_site802]	11.1 ± 0.61
TAACTACTAGAAAAAACACACAAAAAGTAAATATAT [CACACA_site2740]	10.045 ± 0.007
ATATATATATACATATGTACATATATATTTATACAT [XGTACX_site2463]	11 ± 0.58
TGAAAAATAAATAAATGTACATATATATATATATAC [XGTACX_site7310]	10.9 ± 0.49
ATATAATATATATGGTGTACATTTTTTAGTGCTATT [XGTACX_site1662]	11.4 ± 0.76
GATAAAATATGTTGCCGTACATATTCATATACTTAA [XGTACX_site4776]	11 ± 0.62
TAAGCCAAGGGATAAATAAAATAACAAAATGAAATC [GTGCAC_negctrl_site601]	9.66 ± 0.36
AATGGAAAAATAGGCACACACACATAAATACAGATA [CACACA_site4844]	10.3 ± 0.18
GCAGGCTAAAAAATTACACACGAAAAAAATGAATTT [CACACA_site3417]	9.86
GACATTAATTATTTGACACACGACTGGGTGGTGATT [CACACA_site306]	10.09 ± 0.021
TTAAAATTAAAAATAGGTACACATATGAACAAGGAC [XGTACX_site1180]	11.5 ± 0.78
ACCAAATTATCAAATGGTACACATAAAATAATAAAA [XGTACX_site865]	11.3 ± 0.74
TTAAAAATATTATGTACACACATTTTAGATATTTGT [CACACA_site1846]	11.6 ± 0.77
AGAAATATATATATATATATATATATATATATATAT [TGCATGCA_negctrl_site375]	10 ± 0.88
GAACGTATCATGTGTACACACAAATTGTTTTTTTTT [CACACA_site2020]	11.7 ± 0.91
AAATATAAAAGTATATGTACATATATATATATATAT [XGTACX_site7446]	11.2 ± 0.64

Sequence	gcPBM binding intensity (ln)
TAAATTAAGAATTTTACACACATTAAATAAAAAAAA [CACACA_site3638]	9.805 ± 0.078
AAATTTTAATTAGACTGTACACATTTTAGAATAATT [XGTACX_site4819]	11.6 ± 0.92
GGATAAGAAAAGAAGTGTACATATATATATATATAT [XGTACX_site8290]	11.2 ± 0.68
ATATGTTACTTTACATAAAGAAGAAGAAGAAGAAAA [CACACA_negctrl_site985]	9.805 ± 0.064
TAATAAAACATATATACACACATTAGATATACATAT [CACACA_site6897]	9.92 ± 0.057
AGCTCATGCAGGTGTACACAAAAAGAAAAAAAATAA [CACACA_site4828]	11.7 ± 0.86
TATAATATTCCTTTTTAACACACATATGAACAAATA [CACACA_site7932]	10.1 ± 0.18
ATTGTTTTTTTTTCTTTGTGGAATGAATGAATATAT [XGTACX_negctrl_site603]	10 ± 0.19
AAATTTATATATAGTTGTACAAAAATATGTTTCGTA [XGTACX_site4801]	11.2 ± 0.57
TTCAGTGTATACATATGTACATATATATATATATAT [XGTACX_site1621]	11.3 ± 0.56
ATATAAAACAACGGGTGTACAAAAAAATAAATAATA [XGTACX_site4094]	11.3 ± 0.76
TATATTTAACATACTTTTTTTTTTTTTTTTTTTTTT [CACACA_negctrl_site938]	10.9 ± 0.45
GATTATTTTATAAGTACACACATTTATATATAATAA [CACACA_site2573]	11.5 ± 1.1
TATTTAATTTTTAAATGTACATATAAAATAATATAT [XGTACX_site2422]	11.2 ± 0.89
TTTTAATGTACCAGTGTGCACCTTGCGTACATATTA [GTGCAC_site9957]	11.6 ± 0.97
ATAATTATATATATATGTACATATTATATATATATA [XGTACX_site4526]	11.2 ± 0.77
AAAAAAAAAAAAAAAAGTACATATATATATAATTAT [XGTACX_site7836]	11.7 ± 0.89
TAAATTAATAAAAAGTGTACATAATATACATATATA [XGTACX_site8604]	11.3 ± 0.66
TAAAAGTTCACCTGTACACACATATAAATATGTACA [CACACA_site6901]	11.7 ± 0.85
AATAATAACTGTAGGTGTACGTAAAAAAAAAATTAT [XGTACX_site3133]	11.7 ± 0.96
TATAAAAATATATTTACACACTATAAATATCGAAAG [CACACA_site6896]	9.96 ± 0.18
TAATTTATAAAAAATTGTACATTAAACATATATATA [XGTACX_site5164]	10.8 ± 0.56
TGGCACTAAAAAAATAAACACACAGATTTATATAAT [CACACA_site8386]	9.81 ± 0.18
ACTTGACACGGACACACACACATATATAAAAAAAAA [CACACA_site4576]	11.2 ± 0.91
ATAAGTAATATAATATGTACATATATATATATATAT [XGTACX_site3818]	11.2 ± 0.5
